Consider 40 compounds from PubChem BioAssay AID652040 (Broad Institute, 2013).

Potency and affinity values are given separately. Active and inactive are the calls of the source.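 How the source made its calls: active means falling luciferase signal whose fitted half-maximal concentration is at most twice the top tested dose; inconclusive means flat inhibition between 30 and 70% or a poor curve fit; inactive means the rest.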

A short description of this assay: off-target signal loss in HeLa-CEM21 co-culture – HeLa F-luc CTL cells, cherry-picked, counter-screen for HIV-1 Env fusion inhibitor project, dose response (AID 652040).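 Further: 0% = median of neutral control wells and -100% = doxycycline 40 µg/mL wells; more negative values mean stronger loss of luciferase signal.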 The following applies: HeLa-F-luc CTL cells with CEM21, firefly luciferase counterscreen; series mostly up to 35 µM. In general terms: The purpose of a counterscreen is to sort out artefacts and off-target activity.
For `Cc1sc2ncnc(N3CCN(S(=O)(=O)c4ccc(Br)cc4)CC3)c2c1C`, the call was inactive.

Turning to `CC(C)OCCCn1c(=S)[nH]c2ccc(N3CCOCC3)cc2c1=O`, the compound was classed as inactive.

Take `CCCCCCCn1c2c(c(=N)c3c1CCC3)CCCC2`: the compound was called inactive.

Consider `Clc1ccc2c(c1)C1=C(C(c3ccncc3)O2)C(c2ccc(Br)cc2)n2ncnc2N1` (stereo not given), for which the compound was called inactive.

Turning to `COC(=O)C[C@H]1C=C[C@H](NC(=O)c2ccccn2)[C@@H](CO)O1`, the call was inactive.

As to `COc1ccc(/C=C/c2nc(S(=O)(=O)c3ccccc3)c(NCCCN(C)C)o2)cc1OC`, the outcome was inactive.

`CC(C)CN(C(=O)c1ccc(S(=O)(=O)N2CCCCC2)cc1)C1CCS(=O)(=O)C1` (stereo not given): the compound was called inactive.

Consider `C#CCn1c(=O)c2c(ncn2C)n(C)c1=O`, for which the call was inactive.

For the compound `O=C(c1ccccc1)N1CCC(c2nc(-c3ccc(S(=O)(=O)NCC4CCCO4)cc3)no2)CC1` (stereo not given), the result was inactive.

Consider `Cn1cc(S(=O)(=O)N2CCOCC2)cc1C(=O)Nc1cccc(Cl)c1`, for which the result was inactive.

Regarding `Clc1ccc2c(c1)C(C1=NCCN1)c1ccccc1CS2` (stereo not given), the result was inactive.

`COc1ccc(C(=O)NCCc2ccc(Cl)cc2)cc1S(=O)(=O)N1CCCCC1C` (stereo not given): the outcome was inactive.

Take `CCCCS(=O)(=O)N1CCN(C(=O)C(=O)c2cccc(C(F)(F)F)c2)CC1`: the call was inactive.

With `CSc1ccc(CN(C)C(=O)c2cccc(S(=O)(=O)N3CCN(Cc4ccccc4)CC3)c2)cc1`, the call was inactive.

With `CCNC1CCC(Nc2ccnc3cc(Cl)ccc23)CC1` (stereo not given), the compound was classed as inactive.

Turning to `O=C(Nc1ccncc1)c1ccc(Cl)c(S(=O)(=O)N2CCc3ccccc32)c1`, the result was inactive.

As for `COCCCNC(=O)c1sc2ncnc(N3CCc4ccccc4C3)c2c1C`, the call was inactive.

As for `Cc1cccc(N2CCN(C(=O)CCCSc3nc4ccccc4[nH]3)CC2)c1C`, the result was inactive.

Take `CC(Cl)=CCn1c(NCCc2ccccc2)nc2c1c(=O)n(C)c(=O)n2C`: the result was inactive.

For `Cn1c(=O)c2c(nc(NCCc3ccccc3)n2Cc2ccccc2)n(C)c1=O`, the call was inactive.

`Cc1nc2ccc(NC(=O)c3ccc(Cl)c(S(=O)(=O)N(C)c4ccccc4)c3)cc2s1`: the call was inactive.

Take `Nc1ccc(S(=O)(=O)c2ccc(N3CCOCC3)c(N)c2)cc1`: the compound was called inactive.

In the case of `c1csc(-c2csc3ncnc(NCCCN4CCOCC4)c23)c1`, the compound was called inactive.

As for `Cc1oc(-c2ccccc2F)nc1CN1CCC(C(=O)NCCC2=CCCCC2)CC1`, the outcome was inactive.

Turning to `Cn1c(CN2CCCCC2)nc2cc(NC(=O)c3ccc(Cl)cc3)ccc21`, the outcome was inactive.

For `COc1ccc2c(C)nc(Nc3nc(C)c(C)c(=O)[nH]3)nc2c1`, the compound was classed as inactive.

For `c1ccc(CSc2nnc([C@@H]3CCCN3)o2)cc1`, the call was inactive.

As to `COc1ccccc1N1CCN(Cc2ccc(O)c3ncccc23)CC1`, the activity change, negative = inhibition was 166% [at 8 µM] (inactive).

As for `CCN(C1CCCCC1)S(=O)(=O)c1ccc(S(=O)(=O)NCc2ccncc2)cc1`, the compound was called inactive.

As to `CCCCCn1c(C(C)NC(=O)CCC)nc2ccccc21` (stereo not given), the compound was called inactive.

As for `CCNc1ncnc2c1cnn2C1CCCO1` (stereo not given), the call was inactive.

As to `Cc1ccc(S(=O)(=O)N(C)c2ccc(C(=O)N3CCN(Cc4ccc5c(c4)OCO5)CC3)cc2)cc1`, the outcome was inactive.

Take `COc1ccc(NC(=O)c2ccc(Cl)c(S(=O)(=O)N3CCc4ccccc4C3)c2)cn1`: the call was inactive.

In the case of `CC1CN(S(=O)(=O)c2cc(C(=O)NCCC3=CCCCC3)ccc2Cl)CC(C)O1` (stereo not given), the outcome was inactive.

Consider `CCCCNC(=O)C[C@H]1C[C@@]2(C(=O)OC)C(=C[C@H](C(C)(C)C)O[C@@H]2C)N(Cc2ccc3c(c2)OCO3)C1=O`, for which the call was inactive.

Turning to `CC1CCCN(C(=O)c2ccc(S(=O)(=O)N3CCC(c4nc5ccccc5s4)CC3)cc2)C1` (stereo not given), the outcome was inactive.

As for `Cc1nc2sc(C(c3ccco3)N3CCC(Cc4ccccc4)CC3)c(O)n2n1` (stereo not given), the result was inactive.

Regarding `COC(=O)c1ccc(C(=O)NC2CCCc3c2cnn3-c2ccc(C)c(C)c2)cc1` (stereo not given), the compound was called inactive.

`COc1ccc2c(c1)[nH]c1c(N3CCN(Cc4ccc5c(c4)OCO5)CC3)ncnc12`: the call was inactive.

Regarding `O=S(=O)(NC1CC1)c1ccc(S(=O)(=O)N2CCCc3ccccc32)cc1`, the result was inactive.
